Reference: PubChem BioAssay
Active and inactive are the calls of the source. Unless noted, no rule for the calls is given here.

Legend:
[1] = target: Alpha-bungarotoxin (Bungarus multicinctus) (UniProt P60615); experiment: compounds binding labelled alpha-BTX control protein – biochemical, small-molecule microarray, Alexa647 label, 635/667 nm fluorescence, artefact control for SMM control protein annotation, profiling panel (AID 1117); conditions: alpha-BTX-A647 binding fluorescence, higher = more signal
Alpha-bungarotoxin (Bungarus multicinctus), sequence (P60615 whole entry, looked up, the tested form may be a part): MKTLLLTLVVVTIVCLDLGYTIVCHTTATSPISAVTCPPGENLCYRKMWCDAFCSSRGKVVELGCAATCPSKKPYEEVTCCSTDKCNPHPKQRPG

[2] = system: XIP peptide (Xip251-270) binding; experiment: XIP fragment 251-270 binding compounds – biochemical, small-molecule microarray, fluorescence 635/667 nm, 0.1 µg/mL protein, primary screen (AID 1182); conditions: fluorescent protein binding, 635 nm, higher = more signal, called active from +8 up or from −8 down
[3] = system: XIP peptide (Xip251-270); experiment: compounds binding XIP fragment 251-270 – biochemical, small-molecule microarray, fluorescence 635/667 nm, 0.5 µg/mL protein, primary screen (AID 1183); conditions: fluorescence 635 nm, higher = more signal
[4] = blood-stage malaria parasite viability loss – strain 3D7, DAPI fluorescence, 100 nL, primary screen (AID 1184);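 also: parasites grown inside human red blood cells in medium with human serum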; conditions: P. falciparum 3D7 growth, 3 d, higher = more signal
[5] = target: Homeobox protein Hox-A13 (Mus musculus) (UniProt Q62424); experiment: disruptors of Hoxa13 oligonucleotide interaction – biochemical, fluorescence polarization, labeled oligonucleotide, primary screen (AID 1185); conditions: Hoxa13:DNA binding, 15 min, higher = more signal, called active from +8 up or from −8 down
Homeobox protein Hox-A13 (Mus musculus), sequence (Q62424 whole entry, looked up): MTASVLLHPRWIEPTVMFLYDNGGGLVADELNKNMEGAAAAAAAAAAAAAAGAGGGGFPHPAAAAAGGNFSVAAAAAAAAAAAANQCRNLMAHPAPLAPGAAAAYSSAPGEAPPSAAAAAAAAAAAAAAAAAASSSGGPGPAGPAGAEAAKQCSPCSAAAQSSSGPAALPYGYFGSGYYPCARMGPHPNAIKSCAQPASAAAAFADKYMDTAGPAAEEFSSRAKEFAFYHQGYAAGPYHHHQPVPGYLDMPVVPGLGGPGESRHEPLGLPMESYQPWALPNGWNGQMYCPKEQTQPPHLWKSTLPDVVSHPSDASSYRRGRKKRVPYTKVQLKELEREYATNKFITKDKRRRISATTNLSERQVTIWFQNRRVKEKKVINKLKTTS

[6] = blockers of DNA damage checkpoint Chk1 activation – imaging, HeLa, hydroxyurea, phospho-Chk1 antibody, percent positive cells, primary screen (AID 1186); conditions: hydroxyurea-induced phospho-Chk1 immunofluorescence imaging, higher = more signal
[7] = blockers of DNA damage checkpoint Chk1 activation – imaging, HeLa, hydroxyurea, phospho-Chk1 nuclear intensity, primary screen (AID 1187); conditions: hydroxyurea-induced phospho-Chk1 immunofluorescence imaging, higher = more signal

| SMILES | composite z-score [1] | composite z-score [2] | composite z-score [3] | z-score [4] | z-score [5] | z-score [6] | z-score [7] |
| --- | --- | --- | --- | --- | --- | --- | --- |
| O=C1N(CCS(=O)(=O)c2ccccc2)Cc2ccccc2[C@@H]2OC(c3ccc(OCCCO)cc3)=N[C@]12Cc1ccccc1 | 2.73 | 1.73 (inactive) | 0.927 | -2.19 | 2.39 (inactive) | -0.354 (inactive) | 0.111 (inactive) |
| Cc1ccc(S[C@]2(C(=O)NC3CC3)CC(=O)N(Cc3ccccc3C(F)(F)F)[C@@H]2c2ccc(CO)cc2I)cc1 | 0.0637 | 0.0437 (inactive) | -0.811 | -0.215 | -1 (inactive) | 0.104 (inactive) | 0.576 (inactive) |
| Cc1ccc(S[C@]2(C(=O)NCC(C)C)CC(=O)N(C(C)C)[C@@H]2c2ccc(CO)cc2)cc1 | -1.11 | -0.467 (inactive) | -0.284 | -1.79 | 1.8 (inactive) | -0.273 (inactive) | -0.0385 (inactive) |
| NC(=O)NCC#Cc1ccc2c(c1)[C@]1(C(=O)N2)[C@H](c2ccc(OCCO)cc2)N2[C@H](c3ccccc3)[C@H](c3ccccc3)OC(=O)[C@H]2[C@@H]1C(=O)Nc1nc2ccccc2s1 | 1.03 | 0.245 (inactive) | -0.587 | -0.745 | 0.706 (inactive) | 0.0953 (inactive) | 0.219 (inactive) |
| COCCOC(=O)N1C(=O)[C@@]2(c3cc(C#CCCO)ccc31)[C@H](c1ccccc1OCCO)N1[C@H](c3ccccc3)[C@H](c3ccccc3)OC(=O)[C@H]1[C@@H]2C(=O)NC[C@H](O)c1ccccc1 | 1.89 | 0.533 (inactive) | 0.705 | -2.08 | -0.117 (inactive) | -0.29 (inactive) | -0.429 (inactive) |
| C=C[C@H](OC)[C@@H](OC(=O)Nc1ccc(OC)cc1)c1ccc(OC)c(O)c1 | -2.08 | 1.11 (inactive) | -1.18 | -0.294 | -2.75 (inactive) | 0.0254 (inactive) | 0.471 (inactive) |
| CCCNC(=O)[C@@]1(Sc2ccc(C)cc2)CC(=O)N(Cc2cc(C(F)(F)F)cc(C(F)(F)F)c2)[C@@H]1c1ccc(CO)cc1I | 0.521 | 0.459 (inactive) | 0.816 | -0.975 | -2.86 (inactive) | -0.661 (inactive) | -0.6 (inactive) |
| C=CCNC(=O)[C@H]1[C@@H]2C(=O)O[C@@H](c3ccccc3)[C@@H](c3ccccc3)N2[C@@H](c2ccccc2OCCO)[C@]12C(=O)N(C(=O)OCCOC)c1ccc(C#CCCO)cc12 | 0.581 | 0.58 (inactive) | 0.507 | -2.16 | -1.2 (inactive) | 0.051 (inactive) | -0.0745 (inactive) |
| C=CCOC(=O)[C@H]1[C@@H]2C(=O)O[C@@H](c3ccccc3)[C@@H](c3ccccc3)N2[C@@H](c2ccc(OCCOC(=O)[C@H]3C[C@H]4C(=O)N5CCC[C@H]5C(=O)N4[C@H]3c3cccc(OCCO)c3)cc2)[C@]12C(=O)Nc1ccccc12 | 1.64 | 1.33 (inactive) | 0.809 | -1.9 | 1.42 (inactive) | 0.217 (inactive) | 0.5 (inactive) |
